NCOA3 inh: inhibits human SRC3 coactivator; Q9Y6Q9; HEK293 GAL4-SRC3 luciferase reporter, luminescence; inhibition, % at 3.6 µM; actives 0.17% (n = 360,000); AID 588352;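 active means inhibition above a per-campaign cutoff, the mean of all compounds plus 3 SD, cut at about 60% in these data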;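 further: 0% = DMSO-treated cells and 100% = gossypol-treated cells at 36 µM; higher means less SRC3-driven luciferase light from the GAL4 reporter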
SRC2 inh: human SRC2 (NCOA2) inhibition | actives 0.17% (n = 370,000) | HEK293 GAL4-SRC2 luciferase reporter, luminescence | AID 651957 | inhibition, % at 9 µM | Q15596;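 active means inhibition above the mean inhibition of all tested compounds plus 3 SD, set per campaign, cut at about 52% in these data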;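 further: 0% = DMSO treated cells and 100% = cells given Gossypol at 36 µM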
NCOA1 inh: inhibitors of human steroid receptor coactivator 1 (SRC1). Q15788. HEK293 GAL4-SRC1 luciferase reporter, luminescence. inhibition, % at 3.6 µM. actives 0.12% (n = 360,000);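 active means inhibition above the campaign mean plus 3 SD, with each screening campaign given its own cutoff, cut at about 60% in these data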;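 further: 0% = DMSO treated cells and 100% = gossypol at 36 µM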
LRH-1 inv ag: suppresses constitutive activity of human LRH-1; O00482; HEK293T StAR-luciferase reporter, LRH-1 transfected, 24 h; inhibition, % at 3.6 µM; actives 0.13% (n = 360,000); AID 602396;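 active means inhibition above the mean inhibition of all tested compounds plus 3 SD, cut at about 73% in these data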;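 further: 0% = DMSO wells and 100% = reporter-only cells lacking LRH-1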
LMP1 NFkB inh: Epstein-Barr LMP1 NF-kappaB reporter inhibition; LMP1-induced NF-kappaB luciferase reporter cells, luminescence; inhibition, % at 12.5 µM; actives 0.69% (n = 350,000); AID 504558; in the data active means inhibition above about 41%; inconclusive means no clear call, values can overlap the other calls;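 further: 0% = neutral control wells and 100% = reference inhibitor control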
Starred values were filed as active, the others as inactive; ? = inconclusive; / = not tested or not shown. Compounds with a hit are over-represented: about 0.78% of the library has one in this group of screens.

SMILES | NCOA3 inh | SRC2 inh | NCOA1 inh | LRH-1 inv ag | LMP1 NFkB inh
O=C(O)c1cccc(Nc2nc(N3CCOCC3)nc(N3CCOCC3)n2)c1 | -11 | 9 | -5 | -6 | 6
COc1ccc(-n2c(-c3ccc(Br)cc3)c[n+]3c2CCc2ccccc2-3)cc1 | 47 | 17 | 5 | 65 | 38
Nc1ccc2c(c1)C(=O)C(=O)c1ccccc1-2 | 93* | 94* | 85* | 105* | 86*
O=C1c2ccccc2-c2nnc(-c3ccc(F)cc3)cc21 | -65 | -39 | -92 | -57 | 11
CCOC(=O)c1sc(NC(=O)CNCc2ccccn2)c(C(=O)OCC)c1C | 1 | 12 | 0 | 4 | 44*
CCn1c2ccccc2c2cc(/C=N/NC(=O)c3ccccc3C)ccc21 | 11 | 12 | 0 | 10 | 87*
CCOC(=O)c1cccc(NC(=O)Nc2ccc(OCC)cc2)c1 | -56 | 1 | -72 | -87 | -2
CCn1c2ccccc2c2cc(/C=N/n3cnnc3)ccc21 | -2 | -13 | 11 | 64 | 83*
C[C@@H]1[C@@H](c2ccccc2)c2cc3ccccc3nc2C(=O)C[C@@H]1C(=O)N1CCCC1 | / | -2 | / | / | /
O=C(N/N=C/c1ccc[nH]1)c1ccc(COc2cccc3cccnc23)cc1 | 69* | 34 | 36 | 79* | 47*
CC(=O)N1CCCN(S(=O)(=O)c2ccc3c(c2)oc(=O)n3C)CC1 | / | -17 | / | / | /
COc1ccc(N2Cc3ccccc3C2=O)cc1 | -144 | -35 | -93 | -162 | 81*
O=C(Cc1ccc(Cl)cc1)c1c[nH]c(C(=O)NCc2cccnc2)c1 | 49 | 88* | -11 | 38 | -8
COc1ccc(-c2cc3c(=O)n(CC(=O)NCCCN4CCN(Cc5ccccc5)CC4)ncn3n2)cc1 | -38 | -45 | -46 | -46 | 50*
C=CCN(CC#CC(=C)C)Cc1ccccc1 | / | -6 | / | / | /
COc1ccc(S(=O)(=O)N2CCN(CC(=O)Nc3cccc(OC)c3)CC2)cc1 | 8 | -21 | 0 | 3 | 56*
CNC(=O)CCc1nc(-c2ccc(C(C)(C)C)cc2)no1 | -69 | 2 | -78 | -89 | -2
O=C(NC1CC1)c1ccc(-c2nc3ccccc3s2)s1 | -7 | 38 | -32 | -70 | 42*
O=C(N/N=C/c1cc(Br)ccc1O)c1ccncc1 | 70* | 8 | 38 | 11 | -2
Cc1ccccc1CN1C(=O)c2ccccc2S1(=O)=O | 4 | -2 | 8 | 2 | 6
Cc1cc(OCC(=O)Nc2cnn(CCCC(=O)O)c2)ccc1Cl | -7 | 0 | 7 | 6 | 59*
NC(Cc1ccc(Cl)cc1)c1csc(NC(=O)NCC2CCCCC2)n1 (configuration not stated) | 12 | 60* | -4 | -8 | /
COc1ccc(C(=O)NC(=S)NNC(=O)c2ccc3ccccc3n2)cc1 | -1 | 29 | -1 | -9 | 49*
c1ccc(-c2noc(-c3ccncc3)n2)nc1 | -67 | -32 | -116 | -152 | 6
O=C(N/N=C\c1ccc([N+](=O)[O-])o1)C1COc2ccccc2O1 (configuration not stated) | 39 | 62* | 30 | 45 | 2
SMILES | NCOA3 inh | SRC2 inh | NCOA1 inh | LRH-1 inv ag | LMP1 NFkB inh
O=C(Nc1c(-c2ccc(F)cc2)nc2ncccn12)c1ccccc1 | / | 10 | / | / | /
COC(=O)CCCC[C@@H]1SC[C@@H](NC(=O)OC)[C@@H]1NC(=O)OC | 7 | 15 | -6 | 5 | 53*
CCOc1cc(C(=O)OC(C)C(=O)Nc2ncc(Cl)cc2Cl)ccc1OCC(=O)N1CCOCC1 (configuration not stated) | 6 | -29 | -46 | -5 | 61*
CC(C)(C)C(=O)NC1CCCCN(Cc2cccc(C(F)(F)F)c2)C1=O (configuration not stated) | / | 8 | / | / | /
N#CCSc1nccc(-c2cc(Cl)sc2Cl)n1 | -1 | -4 | -18 | -26 | -1
COc1ccc(-n2c(SCC(=O)Nc3ccc4c(c3)OCO4)nc3sc4c(c3c2=O)CCCC4)cc1 | / | 0 | / | / | /
C(=N\Nc1ccc2ccccc2n1)/c1ccc2c(c1)OCCO2 | 57 | 52 | 60 | 43 | 61*
c1ccc(-c2c[nH]c3cccc(C4CCCCC4)c23)cc1 | / | -43 | / | / | /
COC(=O)C1CN(Cc2cn(Cc3ccc(Cl)cc3)nn2)CCS(=O)(=O)N1Cc1ccc(C)cc1 (configuration not stated) | / | 10 | / | / | /
CCCCCCCCCCCCCCCC[n+]1cccc2ccccc21 | 62* | -13 | 27 | 33 | 30
Cc1cccc(N2CCN(C(=S)Nc3ccc4nc(N5CCN(C)CC5)cc(C)c4c3)CC2)c1C | 0 | -13 | -7 | 6 | 82*
CN(C(=O)COc1ccccc1C(=O)NCCOc1ccccc1)c1ccccc1 | 77* | 46 | 51 | 50 | 13
O=S1(=O)C=CCN1Cc1cn(Cc2ccc(F)cc2)nn1 | / | -3 | / | / | /
CCOc1ccc(-c2ccc(SC)nn2)cc1 | -5 | -3 | -11 | -54 | 59*
COC(=O)[C@@]12CCCCC=C1N(CCc1ccc(Cl)cc1)C(=O)[C@H]2CC(=O)NCCC(C)C | / | 2 | / | / | /
O=C(OC12CCCN(C1)/C(=C/c1ccccc1)C2)c1ccc(F)cc1 (configuration not stated) | / | 21 | / | / | /
COc1ccc(C(CNC(=O)C(CCSC)NC(=O)c2ccccc2Cl)N2CCCC2)cc1 (configuration not stated) | 2 | 0 | 16 | 7 | 1
COCCn1c(-c2ccc(Br)cc2)csc1=Nc1cccnc1 | 17 | 35 | 9 | 34 | -10
COCCNC(=O)C(=O)NCC1OCCN1C(=O)c1ccc(Cl)cc1 (configuration not stated) | -3 | -13 | -8 | -20 | 80*
COC(=O)c1cc(-c2ccccc2OC)c(=O)n2c1CCC2 | / | -38 | / | / | /
COc1ccc(C(=O)NC2CC3CCCC(C2)N3CC(C)C)cc1 (configuration not stated) | 5 | 95* | 2 | 9 | 1
CC1CCN(S(=O)(=O)c2ccc(NC(=O)CCN3C(=O)C4CC=CCC4C3=O)cc2)CC1 (configuration not stated) | 13 | 21 | -5 | -4 | 2
COC(=O)c1cc(-c2ccc(C)c3ccccc23)c(=O)n2c1CCC2 | / | 1 | / | / | /
CC(C)(C)c1ccc(S(=O)(=O)N2CCCC(C(=O)NCCN3CCC(Cc4ccccc4)CC3)C2)cc1 (configuration not stated) | / | 23 | / | / | /

Compound activity deposited in PubChem by several laboratories.
